A short description of test [1]: qHTS assay to identify small molecule antagonists of the peroxisome proliferator-activated receptor delta (PPARd) signaling pathway - cell viability counter screen (AID 743213; active = well fitted curve in the direction sought with a large enough effect in the repeat runs; an effect the other way counts as inactive or inconclusive; also: nearly all actives have a fitted effect of over 50% in size). Summed up:
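HEK293H cells with the PPARd UAS-bla reporter, co-treated 17 h at 37 C with compounds and L165041 (300 nM final), were lysed with CellTiter-Glo. Luminescence indicated viable cell content.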
In general terms: In qHTS, concentration-response curves come from the screen itself.

For test [2], the target named is Bile acid receptor (Homo sapiens) (UniProt Q96RI1). In words: qHTS assay to identify small molecule antagonists of the farnesoid-X-receptor (FXR) signaling pathway (AID 743217; active = well fitted inhibition curve with a large enough effect in the signal ratio in the repeat runs, not every such curve was filed as active; the % refers to the signal ratio). In a few lines:
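FXR-UAS-bla HEK 293T cells (beta-lactamase reporter) given compound plus chenodeoxycholic acid (50 uM final), 16 h at 37C. LiveBLAzer B/G FRET substrate added for 2 h at room temperature; fluorescence read.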

Test [3] in a line: qHTS assay to identify small molecule agonists of the farnesoid-X-receptor (FXR) signaling pathway - cell viability counter screen (AID 743218; active = well fitted curve in the direction sought with a large enough effect in the repeat runs; an effect the other way counts as inactive or inconclusive; also: nearly all actives have a fitted effect of over 45% in size). Summed up: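 FXR-UAS-bla HEK 293T cells exposed to compounds for 16 h at 37C. Cytotoxicity read in the same wells by CellTiter-Glo luminescence after 30 min at room temperature, following the beta-lactamase FRET read.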
In test [4] the target is Bile acid receptor (Homo sapiens) (UniProt Q96RI1). In words: qHTS assay to identify small molecule agonists of the farnesoid-X-receptor (FXR) signaling pathway (AID 743220; active = well fitted activation curve with a large enough effect in the signal ratio in the repeat runs, not every such curve was filed as active; the % refers to the signal ratio). Summed up: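 Beta-lactamase reporter under UAS control in GeneBLAzer FXR HEK 293T cells (5000/well) measured with LiveBLAzer FRET substrate after 2 h at room temperature. Compound exposure lasted 16 h at 37C.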

Test [5] is described as follows: qHTS assay to identify small molecule antagonists of the farnesoid-X-receptor (FXR) signaling pathway - cell viability counter screen (AID 743221; active = well fitted cell-killing curve with a large enough effect in the repeat runs, not every such curve was filed as active; also: nearly all actives have a fitted effect of over 50% in size). In a few lines:
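Quantitative HTS of the Tox21 10K library run in parallel with the beta-lactamase reporter read. HEK 293T cells carrying a UAS-driven bla reporter got compound and 50 uM CDCA (final) for 16 h; ATP-based luminescence followed.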

The target in test [6] is Vitamin D3 receptor (Homo sapiens) (UniProt P11473). The test can be described thus: qHTS assay to identify small molecule agonists of the vitamin D receptor (VDR) signaling pathway (AID 743222). In a few lines:
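VDR-bla cells plated 4 h at 37 C, then exposed to compounds for 16 h at 37 C. Beta-lactamase reporter activity measured by fluorescence after 2 h room-temperature loading with LiveBLAzer B/G FRET substrate.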

Test [7] can be described thus: qHTS assay to identify small molecule antagonists of the vitamin D receptor (VDR) signaling pathway - cell viability counter screen (AID 743225; active = well fitted curve in the direction sought with a large enough effect in the repeat runs; an effect the other way counts as inactive or inconclusive; also: nearly all actives have a fitted effect of over 50% in size). Summed up:
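Cells (VDR-UAS-bla HEK 293T) are plated, rested 4 h at 37C, dosed with compound and 3 nM final 1-alpha,25-dihydroxy vitamin D3, and incubated 16 h. Viability is taken from CellTiter-Glo luminescence in the reporter wells.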

The nature of test [8]: qHTS assay to identify small molecule agonists of the NFkB signaling pathway (AID 1159509; active = well fitted curve in the direction sought with a large enough effect in the signal ratio in the repeat runs, not every such curve was filed as active; the % refers to the signal ratio; also: series mostly up to about 61 µM). In a few lines: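 After overnight attachment, reporter cells received test compounds, DMSO or positive controls and were incubated 5 hr at 37 C. FRET substrate was then added for 1.5 hr at room temperature before dual-emission fluorescence reading.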
A short description of test [9]: qHTS assay to identify small molecule agonists of the NFkB signaling pathway - cell viability counter screen (AID 1159515). Also: series mostly up to about 61 µM; nearly all actives have a fitted effect of over 55% in size. Summed up:
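NFkB-bla ME-180 cells, 2,000/well, plated overnight at 37 C; compound added for 5 hr at 37 C. Viability read in the same wells as the bla reporter, by CellTiter-Glo luminescence after 30 min at room temperature.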

The nature of test [10]: qHTS assay to identify small molecule agonists of the endoplasmic reticulum stress response signaling pathway - cell viability counter screen (AID 1159517).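 Also: HeLa cells carrying an ER stress response element beta-lactamase reporter; series mostly up to about 61 µM; nearly all actives have a fitted effect of over 50% in size.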 In a few lines: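 Luminescence readout: CellTiter-Glo, 30 min RT, same wells as the ESRE-bla reporter read. HeLa ESRE-bla, 1,500 cells/well, o/n 37 C; cpd 5 hr 37 C/5% CO2.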
Test [11] is described as follows: qHTS assay to identify small molecule antagonists of the retinoid-related orphan receptor gamma (ROR-gamma) signaling pathway - cell viability counter screen (AID 1159520; active = well fitted curve in the direction sought with a large enough effect in the repeat runs; an effect the other way counts as inactive or inconclusive; also: nearly all actives have a fitted effect of over 50% in size). In a few lines: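 Tet-on ROR gamma CHO cells (1,000/well) were plated 4 hr, given compounds in DMSO for 2 hr at 37 C, then induced with 1 uM final doxycycline for 16 hr. Viability was read as ATP by CellTiter-Glo luminescence after 30 min.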

Test [12] in a line: qHTS assay to identify small molecule agonists of the AP-1 signaling pathway - cell viability counter screen (AID 1159525). Also: nearly all actives have a fitted effect of over 55% in size. Summed up: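 ME-180 AP-1-bla, 2500 cells/well, Opti-MEM + 0.5% dialyzed FBS; overnight 37 °C; cpd 15-pt titration, 5 h 37 °C; CellTiter-Glo 30 min RT; luminescence read; normalised to TOAB and DMSO controls.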
For test [13], the target named is Retinoic acid receptor RXR-alpha (Homo sapiens) (UniProt P19793). The test can be described thus: qHTS assay to identify small molecule agonists of the RXR signaling pathway (AID 1159527). Also: nearly all actives have a fitted effect of over 35% in size. Also: potency is read from the fitted curve at half-maximal effect. Summed up:
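qHTS of the Tox21 10K library in GeneBLAzer RXR-alpha HEK 293T cells carrying a beta-lactamase reporter […]; 16 hr treatment, 9-cis retinoic acid as agonist control, FRET read-out.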

A short description of test [14]: qHTS assay to identify small molecule agonists of the vitamin D receptor (VDR) signaling pathway - cell viability counter screen (AID 743224; active = well fitted curve in the direction sought with a large enough effect in the repeat runs; an effect the other way counts as inactive or inconclusive). Summed up:
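VDR-bla cells, 4 h after plating, exposed to compounds for 16 h at 37C; viability then read in the same wells as CellTiter-Glo luminescence after 30 min at room temperature, following the bla FRET read.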

Test [15] deals with Peroxisome proliferator-activated receptor delta (Homo sapiens) (UniProt Q03181). The test can be described thus: qHTS assay to identify small molecule agonists of the peroxisome proliferator-activated receptor delta (PPARd) signaling pathway (AID 743212). In a few lines: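 GeneBLAzer PPARd UAS-bla HEK293H cells (beta-lactamase reporter under UAS control), plated and rested 5 h at 37 C, then exposed to compounds in DMSO at 37 C; LiveBLAzer B/G FRET substrate added, 2 h room temperature, fluorescence read.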

Test [16] has the same target. The test can be described thus: qHTS assay to identify small molecule antagonists of the peroxisome proliferator-activated receptor delta (PPARd) signaling pathway (AID 743215; active = well fitted inhibition curve with a large enough effect in the signal ratio in the repeat runs, not every such curve was filed as active; the % refers to the signal ratio;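 also: cells stimulated with agonist L165041 at 300 nM final during compound exposure; series mostly up to about 62 µM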). In a few lines: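 PPARd-bla HEK293H cells (UAS-bla reporter) preincubated 5 h, then given compound plus 300 nM final L165041 agonist for 17 h at 37 C. Beta-lactamase activity read by LiveBLAzer B/G FRET substrate fluorescence after 2 h at room temperature.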

The target in test [17] is Nuclear receptor ROR-gamma (Homo sapiens) (UniProt P51449). In words: qHTS assay to identify small molecule antagonists of the retinoid-related orphan receptor gamma (ROR-gamma) signaling pathway (AID 1159521; active = well fitted curve in the direction sought with a large enough effect in the repeat runs; an effect the other way counts as inactive or inconclusive). Summed up: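 RORγ antagonism is scored from reduced reporter luminescence in Tet-on CHO cells. Induction used 1 uM final doxycycline hyclate for 16 h at 37 C, following a 2 h compound exposure.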

A short description of test [18]: qHTS assay to identify small molecule agonists of the AP-1 signaling pathway (AID 1159526).
A short description of test [19]: qHTS assay to identify small molecule agonists of the endoplasmic reticulum stress response signaling pathway (AID 1159516; active = well fitted activation curve with a large enough effect in the signal ratio in the repeat runs, not every such curve was filed as active; the % refers to the signal ratio). In a few lines:
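CellSensor ESRE-bla HeLa cells, 1,500 per well, plated overnight, then exposed to compounds for 5 hr at 37 C. Beta-lactamase reporter read with LiveBLAzer B/G FRET substrate after 2 hr at room temperature, 405 nm excitation, 460 and 530 nm emission.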

Records with an inconclusive call do not appear. Unmarked numbers belong to inactive results. Calls of active or inactive are those of the source. Unless noted, calls follow the shape of the full dose curve.

Sequence of Retinoic acid receptor RXR-alpha (Homo sapiens) (P19793 whole entry, looked up): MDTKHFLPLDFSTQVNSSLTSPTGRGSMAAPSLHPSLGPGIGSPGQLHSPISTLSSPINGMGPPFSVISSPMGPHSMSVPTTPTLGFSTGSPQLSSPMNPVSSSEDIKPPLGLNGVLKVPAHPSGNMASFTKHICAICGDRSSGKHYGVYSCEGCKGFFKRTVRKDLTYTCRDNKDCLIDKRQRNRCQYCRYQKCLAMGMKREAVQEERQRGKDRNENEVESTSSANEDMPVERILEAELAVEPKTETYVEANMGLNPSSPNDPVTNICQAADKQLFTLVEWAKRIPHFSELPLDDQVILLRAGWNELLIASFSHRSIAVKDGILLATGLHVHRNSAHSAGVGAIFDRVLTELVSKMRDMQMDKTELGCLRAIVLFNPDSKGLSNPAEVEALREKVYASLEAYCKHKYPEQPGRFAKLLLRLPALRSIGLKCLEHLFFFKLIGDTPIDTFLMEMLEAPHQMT
Sequence of Vitamin D3 receptor (Homo sapiens) (P11473 whole entry, looked up): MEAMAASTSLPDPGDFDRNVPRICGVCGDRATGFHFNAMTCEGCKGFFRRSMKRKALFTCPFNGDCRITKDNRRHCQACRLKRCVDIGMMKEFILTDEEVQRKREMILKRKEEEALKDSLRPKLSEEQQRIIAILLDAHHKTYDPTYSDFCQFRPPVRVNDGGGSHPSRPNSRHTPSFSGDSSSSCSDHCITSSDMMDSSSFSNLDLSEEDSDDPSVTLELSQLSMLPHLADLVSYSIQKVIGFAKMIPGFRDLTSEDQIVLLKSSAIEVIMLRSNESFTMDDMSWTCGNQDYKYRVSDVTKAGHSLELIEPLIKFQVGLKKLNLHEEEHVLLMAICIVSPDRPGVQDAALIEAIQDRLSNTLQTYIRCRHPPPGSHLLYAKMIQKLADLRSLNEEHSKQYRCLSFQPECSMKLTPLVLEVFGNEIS
Sequence of Bile acid receptor (Homo sapiens) (Q96RI1 whole entry, looked up): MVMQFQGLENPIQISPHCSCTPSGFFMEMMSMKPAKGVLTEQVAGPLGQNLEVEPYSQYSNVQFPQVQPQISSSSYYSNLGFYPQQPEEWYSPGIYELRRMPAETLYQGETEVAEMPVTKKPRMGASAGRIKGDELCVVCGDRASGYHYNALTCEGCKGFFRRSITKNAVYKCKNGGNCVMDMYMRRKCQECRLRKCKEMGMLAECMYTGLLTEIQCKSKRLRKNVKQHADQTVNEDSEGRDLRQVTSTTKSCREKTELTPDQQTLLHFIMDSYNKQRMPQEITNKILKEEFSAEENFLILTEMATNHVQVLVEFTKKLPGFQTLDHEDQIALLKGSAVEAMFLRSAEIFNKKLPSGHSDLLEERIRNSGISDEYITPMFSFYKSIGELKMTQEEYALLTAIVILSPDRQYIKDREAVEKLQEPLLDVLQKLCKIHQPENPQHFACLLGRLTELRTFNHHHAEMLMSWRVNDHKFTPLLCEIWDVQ
Sequence of Peroxisome proliferator-activated receptor delta (Homo sapiens) (Q03181 whole entry, looked up): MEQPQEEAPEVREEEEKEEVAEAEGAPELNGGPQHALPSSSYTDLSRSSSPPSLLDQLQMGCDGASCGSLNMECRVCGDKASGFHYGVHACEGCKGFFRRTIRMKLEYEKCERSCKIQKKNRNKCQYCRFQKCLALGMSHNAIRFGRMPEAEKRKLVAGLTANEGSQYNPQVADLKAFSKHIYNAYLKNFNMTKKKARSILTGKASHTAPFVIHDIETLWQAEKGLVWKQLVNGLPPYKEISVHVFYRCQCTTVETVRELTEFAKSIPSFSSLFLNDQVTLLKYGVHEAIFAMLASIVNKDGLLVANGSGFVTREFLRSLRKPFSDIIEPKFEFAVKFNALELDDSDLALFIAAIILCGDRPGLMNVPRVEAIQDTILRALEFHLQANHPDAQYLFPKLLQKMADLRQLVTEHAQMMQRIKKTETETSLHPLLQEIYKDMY

With `CNNC`, the compound was classed as inactive in [1], in test [4], in test [5], in [6], in test [7] and in test [8]. Further, in test [9], the compound was called inactive. In addition, the Potency result in test [2], in [3], in test [10], in [11], in test [12] and in test [13] was “inactive” in each case.
Turning to `CN(N=O)C(N)=O`, the compound was classed as inactive in test [1], in [4], in test [5], in [6], in [7] and in [8]. Moreover, the compound was called inactive in test [9]. Also, the Potency entry in test [2], in [3], in [14], in test [10], in test [11] and in test [12] was “inactive” throughout. In addition, the Potency entry in [13] was “inactive”.
As for `O=C1CN=C(c2ccccc2)c2cc([N+](=O)[O-])ccc2N1`, the compound was classed as inactive in test [15], in [1], in test [16], in [5], in [6] and in test [7]. The compound was called inactive in test [8], in [9] and in test [18]. Moreover, the Potency result in test [3], in [14], in [10], in [11], in [17] and in test [12] was “inactive” throughout. Besides, the Potency entry in [13] is “inactive”.
For `N#CCNCC#N`, the call in [15], in [1], in [16], in test [5], in test [6] and in test [7] was inactive. Further, the result in [8], in [9] and in test [18] was inactive. Also, the Potency entry in test [3], in test [14], in test [10], in [11], in [17] and in [12] was “inactive” each time.
Turning to `Cc1cnc[nH]1`, the call in [1], in test [16], in test [4], in [5], in test [6] and in test [7] was inactive. The compound was called inactive in test [8], in test [9] and in test [18]. Further, the Potency entry in [3], in [14], in test [10], in test [11], in test [12] and in test [13] was “inactive” throughout.
On to `O=C(NCO)NCO`, for which the outcome in [15], in test [1], in test [5], in test [6], in test [7] and in [8] was inactive. The result in [9] and in test [18] was inactive. Further, the Potency result in test [3], in [10], in test [11], in test [12] and in [13] was “inactive” each time.
In the case of `CCCCC(=O)Cl`, the call in test [15], in test [1], in test [16], in test [4], in test [5] and in [6] was inactive. Further, the outcome in test [7], in test [9], in [19] and in test [18] was inactive. Further, the Potency result in [2], in test [3], in test [14], in [10], in test [11] and in [17] was “inactive” each time. The Potency entry in test [12] and in test [13] was “inactive” each time.
Turning to `CCC1(c2ccccc2)C(=O)N=C(O)NC1=O` (stereo not given), the compound was called inactive in [15], in test [1], in test [16], in [5], in test [6] and in [7]. Moreover, the compound was called inactive in test [8], in [9] and in [18]. Besides, the Potency result in test [3], in test [14], in test [10], in [11], in [17] and in test [12] was “inactive” throughout. For the same compound, the Potency in [13] is 12 µM (active).

These data come from PubChem BioAssay (Tox21).
